Hits are enriched below; roughly 1.2% of the tested compounds scored in any of these assays.
GALR2 ag: agonists of human galanin receptor 2 (GALR2); O43603; GALR2-expressing cells, agonist activation read-out; activation, % (no concentration beside the values); 140,000 compounds, 0.48% hits; AID 803; in the data active = activation above about 5%, passing the limit was not always enough;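 also: 0% = vehicle buffer wells and 100% = reference agonist at full effect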
GALR2 antag: antagonists of human galanin receptor 2 (GALR2) | O43603 | GALR2-expressing cells, antagonist mode | inhibition, % at 4 µM | 140,000 compounds, 0.39% hits | AID 828;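 also: cells stimulated with galanin 1-16 at roughly its EC80; 0% = agonist challenge control and 100% = basal control without agonist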
S1P2 ag: activates the human S1P2 receptor; O95136; S1P2-expressing cell line, agonist reporter read-out; activation, % at 4.5 µM; 97,000 compounds, 0.46% hits; in the data active = activation above about 16%;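 also: 0% = vehicle low control and 100% = maximal reference agonist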
Target sequence (O95136 whole entry, looked up): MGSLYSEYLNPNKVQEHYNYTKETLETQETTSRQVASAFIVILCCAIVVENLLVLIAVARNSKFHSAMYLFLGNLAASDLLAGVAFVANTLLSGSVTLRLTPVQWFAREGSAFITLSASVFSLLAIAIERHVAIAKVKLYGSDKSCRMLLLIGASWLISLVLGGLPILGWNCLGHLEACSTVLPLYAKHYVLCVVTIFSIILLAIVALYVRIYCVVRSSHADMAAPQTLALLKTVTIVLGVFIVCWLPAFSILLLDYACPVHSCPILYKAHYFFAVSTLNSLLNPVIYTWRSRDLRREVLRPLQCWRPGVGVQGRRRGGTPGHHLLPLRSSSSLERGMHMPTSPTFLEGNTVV
S1P2 antag: blocks the human S1P2 receptor. O95136. cell-based S1P2 antagonist assay, inhibition at 5 uM. inhibition, % at 5 µM. 97,000 compounds, 0.21% hits. AID 736; in the data active = inhibition above about 45%;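 also: CRE beta-lactamase reporter cells expressing human S1P2 stimulated with S1P; 0% = agonist at EC80 alone and 100% = agonist plus reference antagonist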
GALR2 ant conf: confirmation of human galanin receptor 2 (GALR2) antagonists | AID 866 | inhibition, % at 4 µM | GALR2-expressing cells, antagonist mode, inhibition | 480 compounds, 60% hits | shares compounds with GALR2 antag;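 also: cells stimulated with galanin at about its EC80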
BLA inh counter: counter-screen for GALR2 antagonists: beta-lactamase reporter inhibitors; 480 compounds, 36% hits; CHO NFAT-BLA reporter, beta-lactamase FRET, thapsigargin-stimulated; AID 867; inhibition, % at 4.2 µM; shares compounds with GALR2 antag;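 active = inhibition above the mean inhibition across tested compounds plus 3 SD, cut at about 27% in these data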;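 also: 0% = 500 nM thapsigargin stimulated wells and 100% = unstimulated BSA only wells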
* = called active by the depositor; . = not tested or not shown. Rule as the data show it, unless noted: active = inhibition above about 27%; inactive = the rest.

SMILES	GALR2 ag	GALR2 antag	S1P2 ag	S1P2 antag	GALR2 ant conf	BLA inh counter
COc1ccc(NC2=Nc3cccc4cccc2c34)cc1	0	27*	.	.	16	6
OCCCc1nc2n(n1)C(c1ccccc1Cl)C=C(c1cccs1)N2 (stereo not given)	1	28*	-13	24	17	23
N#CC(C#N)=C1C=CC=CN1/C(=C\c1ccco1)C(=O)c1ccc(-c2ccccc2)cc1	0	28*	.	.	41*	33*
Oc1ccccc1/C=N/Nc1ccccc1	-1	30*	.	.	38*	13
CCOC(=O)C1=C(CSc2nc(-c3ccccc3)ccc2C#N)OC(N)=C(C#N)C1c1cccnc1 (stereo not given)	-1	29*	-8	6	30*	17
Oc1c(C=Nc2cccnc2)sc2ccccc12	0	10	-2	7	.	.
COC(=O)/C=C/c1ccsc1NC(C)=O	-1	4	.	.	.	.
O=C(O)CCN1CC2([N+](=O)[O-])C=CC(=O)C([N+](=O)[O-])(C1)C2CC(=O)c1ccccc1 (stereo not given)	0	-4	.	.	.	.
CCN(CC)CCCNc1cc2n(c(=O)n1)CCc1cc(OC)c(OC)cc1-2	-6	7	-5	-7	.	.
Cc1ccc(SC(C)C(=O)Nc2ccccc2C(=O)N2CCOCC2)cc1 (stereo not given)	-1	32*	-3	-10	8	2
COC(=O)/C(=C1/Oc2cc(C)oc(=O)c2S1)C(F)(F)F	-2	61*	.	.	66*	51*
C1=C(CCNc2ncnc3c2[nH]c2ccccc23)CCCC1	0	48*	.	.	61*	14
O=C1CCN2C=Nc3cccc4ccc1c2c34	0	29*	-5	3	20	21
CCOC(=O)c1ccccc1N/C=C/C(=O)c1cccs1	-1	27*	.	.	27*	11
Clc1ccc(Cl)c(OCc2cc(-c3ccccc3Cl)on2)c1	0	-10	-4	1	.	.
CONc1nc(NC(C)(C)C)nc(OCC#N)n1	-1	4	.	.	.	.
c1csc(COc2ccccc2CNC2CCCCC2)c1	-1	2	.	.	.	.
Cc1ccc(/C=C(\C#N)c2nc3ccccc3[nH]2)s1	-3	30*	-2	-19	34*	21
CCCCN(C(=S)NC(=O)c1cc(OC)c(OC)c(OC)c1)c1c(N)n(Cc2ccccc2)c(=O)[nH]c1=O	-1	-8	.	.	.	.
C/C(=N\NS(=O)(=O)c1ccc(C)cc1)c1ccc(C)s1	-3	13	-3	-4	.	.
CC(=O)c1ccc(NC(=O)c2cccs2)cc1	-2	-3	-1	-10	.	.
Cc1cccc(S(=O)(=O)C(C#N)c2nc3ccccc3nc2N2CC(C)OC(C)C2)c1 (stereo not given)	0	28*	-6	17	2	-1
CC(C)(C)C(=O)/C(=C\c1ccc([N+](=O)[O-])cc1)n1cncn1	1	56*	-9	66*	73*	57*
N#Cc1cc2c(nc1SCC(=O)N1CCCCC1)CCCCC2	-1	2	-5	-21	.	.
Cc1ccc(-c2csc(NC(=O)C3=NN(c4ccccc4)C(=O)CC3)n2)cc1	-1	28*	.	.	20	5
SMILES	GALR2 ag	GALR2 antag	S1P2 ag	S1P2 antag	GALR2 ant conf	BLA inh counter
c1ccc(CN2CCN(C3=Nc4cccc5cccc3c45)CC2)cc1	-3	-1	-1	4	.	.
CCC(NC(=O)/C(=C\c1ccc2c(c1)OCO2)NC(C)=O)C(=O)O (stereo not given)	-1	11	.	.	.	.
CC(C)(C)c1nnc(SCC(=O)c2ccccc2)n(N)c1=O	0	-4	.	.	.	.
COc1cc(OC)c(OC)cc1/C=C/C(=O)c1ccc(NS(=O)(=O)c2ccc(C)cc2)cc1	-1	31*	.	.	21	19
Cc1ccc(Cc2cnc(NC(=O)c3ccco3)s2)cc1	-2	-4	-2	-1	.	.
Cc1ccc(/C(C#N)=C\c2ccc(N3CCOCC3)o2)cc1	-2	44*	-7	51*	15	22
O=C(Nc1ccccc1-c1nc2ccccc2s1)c1ccco1	1	-13	-1	-10	.	.
CCCSc1nc2c(cnn2-c2ccccc2)c(=O)[nH]1	-1	8	.	.	.	.
CCCSc1nnc(NC(=O)c2sc3nc(-c4cccs4)ccc3c2N)s1	-4	38*	-12	55*	21	34*
CCOC(=O)c1c(NC(=O)C(=O)N/N=C/c2ccccc2O)sc2c1CCCCC2	2	-9	.	.	.	.
CCOC(=O)COc1ccccc1/C=C\[N+](=O)[O-]	-3	30*	.	.	43*	30*
Cc1cc(C(=O)OCC(=O)Nc2ccccc2[N+](=O)[O-])c2ccccc2n1	-1	40*	.	.	11	9
COCCN(CCOC)S(=O)(=O)c1ccc(OC)cc1	-2	9	-7	16	.	.
O=C(/C(=C/c1ccc(Cl)cc1)c1nc2ccccc2[nH]1)c1cccs1	-3	26	-12	40	.	.
CCCCCOc1ccc(Br)cc1/C(C)=N/NC1=NCCN1	0	28*	-6	21	8	28*
O=C(Nc1cccc(F)c1)c1sc(Cl)nc1-c1ccccc1	-2	27*	.	.	14	11
Clc1ccc2nc(N3CCNCC3)nc(-c3ccccc3)c2c1	24*	35*	59*	2	30*	50*
COc1ccc(N(C(=O)Cc2cccs2)C(C(=O)NC2CCCCC2)c2cccn2C)cc1OC (stereo not given)	-2	-15	-10	-22	.	.
O=S(=O)(Nc1cc(Sc2cccc3cccnc23)c(O)c2ccccc12)c1ccc(F)cc1	-2	34*	.	.	27	17
O=C1/C(=C/c2ccco2)CCc2ccccc21	0	-4	.	.	.	.
CCN(CC)CC(=O)N1N=C(c2cccs2)CC1c1ccco1 (stereo not given)	-2	0	-1	4	.	.
Cc1ccc(CNC(=O)c2ccc(N3CCCC3=O)cc2)cc1	-2	7	-2	6	.	.
O=c1c(Cl)c(N/N=C/c2ccc(Cl)cc2)cnn1-c1ccccc1	2	-5	.	.	.	.
CSCCC(NC(=O)c1ccc(Cl)cc1)C(=O)OCC(=O)Nc1cc(Cl)ccc1C#N (stereo not given)	-2	16	.	.	.	.
COc1ccc(C(=O)NCC(=O)NCC(=O)OCC(=O)C(C)(C)C)cc1	0	-4	.	.	.	.
Brc1ccccc1Cn1c(-c2cscn2)nc2ccccc21	-1	-12	-2	-19	.	.
O=C(/C=C/c1cccc(OCc2ccccc2)c1)c1cccnc1	-2	-12	.	.	.	.
Oc1sc(C=Nc2ccccc2)c2ccccc12	-2	39*	-6	32	30*	28*
Cn1c(=O)c2c(nc(SCC(=O)Nc3ccccc3)n2C)n(C)c1=O	0	28*	.	.	8	1
CCS(=O)(=O)c1c([N+](=O)[O-])ncn1C	-3	28*	.	.	23	1

Screening data as filed in PubChem.
